Laboratory results published in the supplement of paper PMC11732987, “Enantioselective OTUD7B fragment discovery through chemoproteomics screening and high-throughput optimisation” (Communications Chemistry, 2025).

Key:
Assay in all cases: log2 ratio of Biotin-Ahx-Ub-VS probe labelling (fragment/DMSO); higher = less target engagement (more negative = stronger competition), active = hit call of the paper (q ≤ 0.05, log2 ratio ≤ -1)
Settings in all cases: compound concentration: 200 uM; treatment time: 3 h
[1] = target: USP16 (UniProt Q9Y5T5)
Method in brief: (§1)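 Global-median-normalised Spectronaut label-free quantities were compared by unpaired t-test, and values are average log2 ratios of fragment over vehicle. Only proteins with ≥2 unique peptides were used. HEK293T lysate (495 µg per sample) was treated in triplicate with fragment at 200 µM or vehicle for 3 h and then with Biotin-Ahx-Ub-VS at 0.5 µM final for 1 h. Labelled DUBs were then NeutrAvidin-enriched, digested with LysC and trypsin, and run by diaPASEF LC-MS/MS.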

[2] = target: T1, USP19 (UniProt O94966)
T1 sequence (whole entry): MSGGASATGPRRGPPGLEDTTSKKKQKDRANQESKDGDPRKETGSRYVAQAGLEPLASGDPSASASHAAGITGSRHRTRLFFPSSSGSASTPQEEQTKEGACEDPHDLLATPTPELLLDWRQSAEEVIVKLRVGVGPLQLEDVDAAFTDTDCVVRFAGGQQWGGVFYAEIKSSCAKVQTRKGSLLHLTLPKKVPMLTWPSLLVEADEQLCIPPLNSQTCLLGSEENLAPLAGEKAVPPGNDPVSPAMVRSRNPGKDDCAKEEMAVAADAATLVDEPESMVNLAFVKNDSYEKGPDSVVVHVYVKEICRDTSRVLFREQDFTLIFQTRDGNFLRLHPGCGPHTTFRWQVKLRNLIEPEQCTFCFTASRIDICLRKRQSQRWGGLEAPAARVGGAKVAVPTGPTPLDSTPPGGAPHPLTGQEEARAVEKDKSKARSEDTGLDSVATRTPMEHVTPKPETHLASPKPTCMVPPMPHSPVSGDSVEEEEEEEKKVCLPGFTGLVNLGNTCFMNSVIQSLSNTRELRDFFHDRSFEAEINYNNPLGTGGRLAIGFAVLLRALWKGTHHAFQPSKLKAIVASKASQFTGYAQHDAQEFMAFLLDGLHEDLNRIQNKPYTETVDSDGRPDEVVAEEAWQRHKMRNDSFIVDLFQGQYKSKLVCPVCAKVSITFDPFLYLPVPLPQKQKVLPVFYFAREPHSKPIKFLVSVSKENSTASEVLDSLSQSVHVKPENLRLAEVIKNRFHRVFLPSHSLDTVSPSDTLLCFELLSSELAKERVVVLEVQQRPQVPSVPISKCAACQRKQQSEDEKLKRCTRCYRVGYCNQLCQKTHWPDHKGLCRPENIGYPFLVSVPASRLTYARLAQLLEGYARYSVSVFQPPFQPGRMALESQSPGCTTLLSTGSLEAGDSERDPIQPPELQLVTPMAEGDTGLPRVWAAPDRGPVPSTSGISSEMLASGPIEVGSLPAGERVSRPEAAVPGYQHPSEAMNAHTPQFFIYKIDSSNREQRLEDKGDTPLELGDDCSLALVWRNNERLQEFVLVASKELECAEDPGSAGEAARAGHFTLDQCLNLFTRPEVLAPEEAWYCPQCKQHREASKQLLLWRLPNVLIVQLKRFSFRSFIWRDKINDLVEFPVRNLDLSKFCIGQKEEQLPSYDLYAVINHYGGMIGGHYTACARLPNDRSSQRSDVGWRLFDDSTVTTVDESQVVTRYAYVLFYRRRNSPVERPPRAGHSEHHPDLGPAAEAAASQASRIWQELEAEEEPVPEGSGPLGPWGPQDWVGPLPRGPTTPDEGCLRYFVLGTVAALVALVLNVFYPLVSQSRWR
Method in brief: as §1

[3] = target: USP24 (UniProt Q9UPU5)
Method in brief: as §1

[4] = target: T2, USP25 (UniProt Q9UHP3)
T2 sequence (whole entry): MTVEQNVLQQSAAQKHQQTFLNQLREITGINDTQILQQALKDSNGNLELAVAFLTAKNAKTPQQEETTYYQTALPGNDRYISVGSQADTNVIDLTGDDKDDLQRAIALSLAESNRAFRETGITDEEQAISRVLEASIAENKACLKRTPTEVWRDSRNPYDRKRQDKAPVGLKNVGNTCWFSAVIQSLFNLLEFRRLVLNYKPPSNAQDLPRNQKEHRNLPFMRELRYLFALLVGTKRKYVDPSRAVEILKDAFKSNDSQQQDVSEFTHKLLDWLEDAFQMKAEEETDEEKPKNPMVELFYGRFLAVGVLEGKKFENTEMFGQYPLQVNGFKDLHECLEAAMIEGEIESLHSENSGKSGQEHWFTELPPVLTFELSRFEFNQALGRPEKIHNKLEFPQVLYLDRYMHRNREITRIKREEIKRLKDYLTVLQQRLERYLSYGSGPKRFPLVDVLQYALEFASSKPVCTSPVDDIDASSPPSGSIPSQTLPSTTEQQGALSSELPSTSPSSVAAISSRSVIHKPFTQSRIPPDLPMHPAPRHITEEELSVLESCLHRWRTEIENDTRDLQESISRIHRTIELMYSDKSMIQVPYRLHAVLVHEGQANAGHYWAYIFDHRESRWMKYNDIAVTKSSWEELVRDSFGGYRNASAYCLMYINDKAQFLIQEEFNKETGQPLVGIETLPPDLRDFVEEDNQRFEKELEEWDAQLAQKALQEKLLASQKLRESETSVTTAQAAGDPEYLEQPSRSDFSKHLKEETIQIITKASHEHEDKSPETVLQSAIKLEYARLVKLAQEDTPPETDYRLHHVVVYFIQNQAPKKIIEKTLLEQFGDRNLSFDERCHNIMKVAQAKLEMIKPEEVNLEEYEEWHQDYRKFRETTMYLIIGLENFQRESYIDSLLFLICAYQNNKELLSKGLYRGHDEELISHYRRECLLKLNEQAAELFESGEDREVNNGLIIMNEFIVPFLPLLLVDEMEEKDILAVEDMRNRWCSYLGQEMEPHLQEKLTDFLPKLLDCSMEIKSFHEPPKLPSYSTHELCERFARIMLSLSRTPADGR
Method in brief: as §1

[5] = target: T3, USP28 (UniProt Q96RU2)
T3 sequence (whole entry): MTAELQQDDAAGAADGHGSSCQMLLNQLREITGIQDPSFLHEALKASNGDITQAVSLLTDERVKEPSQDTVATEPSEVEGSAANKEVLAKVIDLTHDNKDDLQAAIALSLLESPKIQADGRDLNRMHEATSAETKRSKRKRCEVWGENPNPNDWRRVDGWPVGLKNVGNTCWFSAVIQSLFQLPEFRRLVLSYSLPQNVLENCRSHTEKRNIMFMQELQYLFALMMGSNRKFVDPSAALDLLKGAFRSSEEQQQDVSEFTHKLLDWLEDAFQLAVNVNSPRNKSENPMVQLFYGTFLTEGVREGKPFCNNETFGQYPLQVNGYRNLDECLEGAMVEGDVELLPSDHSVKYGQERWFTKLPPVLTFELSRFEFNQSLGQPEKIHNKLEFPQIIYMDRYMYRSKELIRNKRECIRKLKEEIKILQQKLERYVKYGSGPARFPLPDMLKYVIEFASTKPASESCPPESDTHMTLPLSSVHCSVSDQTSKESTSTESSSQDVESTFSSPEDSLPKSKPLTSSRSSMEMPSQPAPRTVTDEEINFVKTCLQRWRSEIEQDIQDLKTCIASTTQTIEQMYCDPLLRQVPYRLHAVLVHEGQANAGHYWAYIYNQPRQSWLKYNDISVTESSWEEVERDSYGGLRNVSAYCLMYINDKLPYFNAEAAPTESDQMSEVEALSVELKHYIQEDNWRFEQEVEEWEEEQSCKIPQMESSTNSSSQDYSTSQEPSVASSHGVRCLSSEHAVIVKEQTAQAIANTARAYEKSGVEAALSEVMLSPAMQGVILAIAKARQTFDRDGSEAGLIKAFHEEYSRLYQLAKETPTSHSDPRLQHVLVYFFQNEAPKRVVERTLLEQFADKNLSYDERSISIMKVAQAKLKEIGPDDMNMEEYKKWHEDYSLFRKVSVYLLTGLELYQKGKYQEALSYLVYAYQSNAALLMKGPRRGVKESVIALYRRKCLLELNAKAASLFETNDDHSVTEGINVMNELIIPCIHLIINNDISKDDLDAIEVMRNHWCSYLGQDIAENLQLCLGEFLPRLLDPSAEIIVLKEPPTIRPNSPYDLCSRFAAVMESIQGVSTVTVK
Method in brief: as §1

Measured: log2 ratio of Biotin-Ahx-Ub-VS probe labelling

Sequence of USP24 (Q9UPU5 whole entry): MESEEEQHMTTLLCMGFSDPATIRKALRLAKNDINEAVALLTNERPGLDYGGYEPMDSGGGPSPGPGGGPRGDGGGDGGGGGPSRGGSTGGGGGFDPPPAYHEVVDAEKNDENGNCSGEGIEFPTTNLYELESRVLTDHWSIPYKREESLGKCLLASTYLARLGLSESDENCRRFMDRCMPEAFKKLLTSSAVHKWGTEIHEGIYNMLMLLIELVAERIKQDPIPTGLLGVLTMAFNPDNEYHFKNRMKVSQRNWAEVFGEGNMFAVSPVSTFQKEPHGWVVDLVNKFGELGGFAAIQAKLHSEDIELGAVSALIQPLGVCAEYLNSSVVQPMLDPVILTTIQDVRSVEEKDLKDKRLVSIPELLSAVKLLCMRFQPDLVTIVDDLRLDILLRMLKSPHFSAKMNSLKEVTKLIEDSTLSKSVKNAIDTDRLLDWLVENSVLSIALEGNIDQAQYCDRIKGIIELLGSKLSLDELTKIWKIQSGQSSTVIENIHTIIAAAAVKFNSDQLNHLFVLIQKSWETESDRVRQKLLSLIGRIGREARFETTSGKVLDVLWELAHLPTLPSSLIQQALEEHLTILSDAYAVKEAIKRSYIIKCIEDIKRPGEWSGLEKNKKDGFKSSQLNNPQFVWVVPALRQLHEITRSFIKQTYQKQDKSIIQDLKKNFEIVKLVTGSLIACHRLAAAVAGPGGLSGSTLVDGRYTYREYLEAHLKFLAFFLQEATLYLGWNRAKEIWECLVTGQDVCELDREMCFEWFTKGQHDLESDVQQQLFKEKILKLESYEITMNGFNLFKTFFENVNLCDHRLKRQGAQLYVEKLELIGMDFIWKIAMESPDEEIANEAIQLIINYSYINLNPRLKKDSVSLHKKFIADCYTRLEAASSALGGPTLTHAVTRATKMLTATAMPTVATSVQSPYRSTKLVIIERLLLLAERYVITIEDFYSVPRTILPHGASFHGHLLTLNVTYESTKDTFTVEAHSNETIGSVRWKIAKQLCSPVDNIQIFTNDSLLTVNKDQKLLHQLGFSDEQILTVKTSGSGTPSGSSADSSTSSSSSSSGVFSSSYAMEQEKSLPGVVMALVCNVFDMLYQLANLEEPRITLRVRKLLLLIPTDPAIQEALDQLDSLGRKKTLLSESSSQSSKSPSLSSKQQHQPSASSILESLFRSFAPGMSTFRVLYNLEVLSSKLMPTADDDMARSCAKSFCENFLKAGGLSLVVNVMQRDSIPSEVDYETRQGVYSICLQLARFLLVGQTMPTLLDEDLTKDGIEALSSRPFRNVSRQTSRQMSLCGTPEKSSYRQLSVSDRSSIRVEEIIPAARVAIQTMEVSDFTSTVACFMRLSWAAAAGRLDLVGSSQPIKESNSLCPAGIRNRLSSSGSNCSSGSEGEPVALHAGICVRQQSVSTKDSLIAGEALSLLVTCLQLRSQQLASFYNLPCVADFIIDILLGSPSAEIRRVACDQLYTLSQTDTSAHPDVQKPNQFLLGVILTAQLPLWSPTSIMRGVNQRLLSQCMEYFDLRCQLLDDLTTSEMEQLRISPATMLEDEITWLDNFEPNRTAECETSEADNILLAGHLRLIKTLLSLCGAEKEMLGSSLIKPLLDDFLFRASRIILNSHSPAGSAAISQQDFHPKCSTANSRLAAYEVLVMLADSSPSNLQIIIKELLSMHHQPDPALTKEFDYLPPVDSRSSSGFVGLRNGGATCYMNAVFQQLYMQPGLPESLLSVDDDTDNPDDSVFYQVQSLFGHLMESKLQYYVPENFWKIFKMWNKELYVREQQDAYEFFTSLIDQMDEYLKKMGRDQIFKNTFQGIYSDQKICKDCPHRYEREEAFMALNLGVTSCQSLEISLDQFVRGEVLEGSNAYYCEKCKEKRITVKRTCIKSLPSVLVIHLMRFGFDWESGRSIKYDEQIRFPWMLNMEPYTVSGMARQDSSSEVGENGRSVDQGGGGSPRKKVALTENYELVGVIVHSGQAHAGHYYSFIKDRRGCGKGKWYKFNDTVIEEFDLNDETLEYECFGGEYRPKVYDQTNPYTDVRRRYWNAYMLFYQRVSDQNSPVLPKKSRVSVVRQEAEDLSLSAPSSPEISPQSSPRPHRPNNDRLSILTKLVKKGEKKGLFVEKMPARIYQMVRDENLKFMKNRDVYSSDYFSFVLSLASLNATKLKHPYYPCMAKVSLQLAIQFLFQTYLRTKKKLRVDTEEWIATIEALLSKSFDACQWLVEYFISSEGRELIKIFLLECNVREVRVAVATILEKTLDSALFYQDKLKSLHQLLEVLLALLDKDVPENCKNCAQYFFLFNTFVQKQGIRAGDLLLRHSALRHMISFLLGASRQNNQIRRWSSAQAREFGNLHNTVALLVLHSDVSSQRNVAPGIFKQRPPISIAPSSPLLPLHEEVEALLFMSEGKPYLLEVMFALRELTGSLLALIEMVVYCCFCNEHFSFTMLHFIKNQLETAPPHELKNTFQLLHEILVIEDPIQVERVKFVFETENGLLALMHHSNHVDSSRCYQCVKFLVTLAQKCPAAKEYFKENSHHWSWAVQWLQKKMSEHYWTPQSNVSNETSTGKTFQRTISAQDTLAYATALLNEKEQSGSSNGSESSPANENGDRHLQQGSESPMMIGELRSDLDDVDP
Sequence of USP16 (Q9Y5T5 whole entry, looked up, the tested form may be a part): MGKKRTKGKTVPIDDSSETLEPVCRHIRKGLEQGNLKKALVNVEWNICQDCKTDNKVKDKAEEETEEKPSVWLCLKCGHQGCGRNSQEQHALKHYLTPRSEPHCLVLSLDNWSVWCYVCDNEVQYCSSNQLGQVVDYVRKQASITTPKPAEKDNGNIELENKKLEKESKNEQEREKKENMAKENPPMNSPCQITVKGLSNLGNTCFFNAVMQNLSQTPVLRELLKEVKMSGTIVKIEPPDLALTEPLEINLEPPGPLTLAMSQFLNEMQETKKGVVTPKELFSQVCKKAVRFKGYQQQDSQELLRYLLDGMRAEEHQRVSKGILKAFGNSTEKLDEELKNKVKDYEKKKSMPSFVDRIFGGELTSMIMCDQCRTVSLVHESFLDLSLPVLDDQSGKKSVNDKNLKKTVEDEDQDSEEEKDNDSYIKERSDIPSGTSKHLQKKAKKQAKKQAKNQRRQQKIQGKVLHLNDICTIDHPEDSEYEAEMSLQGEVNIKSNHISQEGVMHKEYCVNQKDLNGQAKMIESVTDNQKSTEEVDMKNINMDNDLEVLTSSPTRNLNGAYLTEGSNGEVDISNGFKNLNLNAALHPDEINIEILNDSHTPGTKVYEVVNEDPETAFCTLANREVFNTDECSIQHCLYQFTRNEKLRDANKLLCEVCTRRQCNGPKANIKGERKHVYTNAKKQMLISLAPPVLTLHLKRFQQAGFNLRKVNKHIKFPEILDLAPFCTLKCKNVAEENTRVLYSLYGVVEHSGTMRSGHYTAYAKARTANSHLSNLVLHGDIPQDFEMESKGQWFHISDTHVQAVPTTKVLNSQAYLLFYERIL

Cc1nc(CNC(=O)CCl)c2ccccn12.Cl
inactive: [1] -0.0983 | [2] -0.106 | [3] -0.108 | [4] -0.0552 | [5] -0.23
